Assay [1] can be described thus: A549 cell viability effects, profiling panel, calcein-AM fluorescence, 48 h, basal (AID 1162). The following applies: higher = more signal.
A short description of assay [2]: adipocyte viability effects, profiling panel, cell-based, 3T3-L1 adipocytes, calcein-AM fluorescence, 48 h, basal (AID 1163). To be noted: 3T3-L1 adipocytes viability, higher = more signal.
Assay [3] in a line: HepG2 cell viability effects, profiling panel, calcein-AM fluorescence, 48 h, basal (AID 1164). The following applies: higher = more signal.
A short description of assay [4]: MM1S cell viability effects, profiling panel, calcein-AM fluorescence, 48 h, basal (AID 1165).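 Further: viability of MM1S multiple myeloma cells under basal unstimulated conditions.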 The following applies: higher = more signal.
Assay [5] can be described thus: basal RPMI8226 viability, no added stimulus, profiling panel, cell-based, calcein-AM fluorescence, 48 h, PK04 Diversity Set (AID 1166).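 Further: cells grown under basal conditions without added stimulus.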 The following applies: RPMI8226 myeloma viability, higher = more signal.
Assay [6] in a line: basal HepG2 mitochondrial membrane potential changes, profiling panel, cell-based, JC-1 fluorescence, 24 h, 100 nL compound (AID 1167). The following applies: higher = more signal.
Assay [7] is described as follows: basal 3T3-L1 adipocyte mitochondrial potential changes, profiling panel, cell-based, JC-1 fluorescence, 3T3-L1 adipocytes, 24 h, 100 nL compound (AID 1168). The following applies: JC-1 mitochondrial fluorescence, higher = more signal, called active from +8 up or from −8 down.
The nature of assay [8]: basal RPMI8226 mitochondrial membrane potential changes, profiling panel, cell-based, JC-1 fluorescence, 24 h, 100 nL compound (AID 1169). The following applies: RPMI8226 myeloma, JC-1 mitochondrial potential fluorescence, higher = more signal.
Assay [9] is described as follows: basal MM1S mitochondrial membrane potential changes, profiling panel, cell-based, JC-1 fluorescence, 24 h, 100 nL compound (AID 1170). The following applies: higher = more signal.
A short description of assay [10]: A549 lung cancer cell viability effects, profiling panel, resazurin fluorescence, 24 h, PK04 Diversity Set (AID 1171). To be noted: higher = more signal, called active from +8 up or from −8 down. Background: Resazurin is reduced to fluorescent resorufin, in cell work by metabolically active cells.

Structures are written as SMILES. Calls of active or inactive are those of the source.
Further: test concentration not given here.

On to `C=C(CCCC)C(=O)CC[C@@H](OC(=O)c1cccnc1)c1ccc(OCCO)cc1`, for which the z-score is 0.67 in assay [1]; 0.866 in [2]; 0.376 in assay [3]; -3.34 in [4]; -2.89 in assay [5]; -0.279 in assay [6]. Moreover, the z-score in assay [7] was -0.188 (inactive); in assay [8], -0.673; in [9] it was -0.652; in assay [10], 0.116 (inactive).
`COc1cc(CO)cc(I)c1O[C@H]1C=C(C(=O)NCCO)C[C@@H](NCC2CCCCC2)[C@@H]1O`: the z-score in assay [1] is 1.31; in assay [2], 0.13; in assay [3] it was 0.407; in [4], -0.235; in [5], 0.893; in assay [6], 1.25. Besides, the z-score in assay [7] is -0.328 (inactive); in assay [8] it was -0.561; in [9], -1.5; in assay [10], 0.258 (inactive).
For the molecule `[N-]=[N+]=NCc1ccccc1[C@H]1OC(c2ccc(OCCCO)cc2)=N[C@@]1(Cc1ccccc1)C(=O)NCCN1CCOCC1`, the z-score in assay [1] is 0.526; in assay [2], 1.06; in assay [3] it was 0.688; in assay [4] it was -2.51; in assay [5], -1.2; in [6], 1.51. The z-score in assay [7] was -0.0131 (inactive); in assay [8] it was -0.815; in assay [9], 0.45; in assay [10], 1.19 (inactive).
For `Cc1ccccc1C(O)C1C=CC2C(=O)NC(=O)C2N1Nc1ccc(Cl)cc1Cl` (stereo not given), the z-score is -0.235 in assay [1]; -0.636 in assay [2]; -0.245 in assay [3]; -2.93 in assay [4]; -1.58 in [5]; -2.8 in [6]. The z-score in [7] was -0.879 (inactive); in [8], -0.153; in assay [9] it was 0.106; in assay [10], -0.8 (inactive).
For `CS(=O)(=O)CCOC(=O)C1=CC(CCCO)=CC(C2CC2)N(Cc2cccc(OC(F)(F)F)c2)C=C1C(=O)OCCS(C)(=O)=O` (stereo not given), the z-score is 0.78 in assay [1]; 0.751 in assay [2]; 0.572 in assay [3]; -2.98 in assay [4]; -1.18 in assay [5]; 1.92 in [6]. The z-score in assay [7] was -0.374 (inactive); in assay [8], -0.34; in assay [9], -0.0798; in assay [10] it was 0.538 (inactive).
On to `COc1ccc([Si](C)(C)[C@H]2[C@H](CC(=O)N3CCC[C@H]3CO)O[C@@]3(C(=O)N(Cc4ccc(N5CCC5=O)cc4)c4ccccc43)[C@@H]2C)cc1`, for which the z-score in assay [1] was -0.428; in assay [2], 0.303; in assay [3], -0.784; in assay [4], -2.65; in assay [5] it was -3.76; in [6] it was 1.26. The z-score is 0.198 (inactive) in assay [7], -1.09 in [8], 0.309 in assay [9] and -0.737 (inactive) in [10].
On to `CCOC(=O)C1=C[C@@H](C(C)(C)C)N(S(=O)(=O)c2ccc(C)cc2)[C@H]1c1ccc(C)cc1`, for which the z-score in assay [1] was -0.681; in assay [2] it was 0.226; in assay [3] it was -1.73; in [4], -1.01; in assay [5], -1.1; in [6] it was 6.67. Also, the z-score in [7] is -0.251 (inactive); in assay [8], -0.901; in assay [9], 0.933; in assay [10], 0.51 (inactive).
Consider `COC(=O)[C@@]1(Cc2ccc(F)cc2)[C@H]2c3cc(C(=O)N(C)C)n(Cc4c(CO)[nH]cc(C)c4=O)c3C[C@H]2CN1C(=O)c1ccccc1`, for which the z-score in assay [1] is -0.108; in assay [2] it was 0.837; in [3], -0.554; in assay [4] it was -1.33; in assay [5] it was -0.372; in [6] it was -0.3. In addition, the z-score in [7] was -0.91 (inactive); in [8], -0.00352; in [9] it was -0.895; in assay [10], -1.42 (inactive).
Turning to `COc1cc2c(cc1OC)CN(C(=O)[C@@H]1[C@H]3C(=O)O[C@H](c4ccccc4)[C@H](c4ccccc4)N3[C@H](c3ccc(O)cc3)[C@@]13C(=O)Nc1ccc(C#CCCO)cc13)CC2`, the z-score in [1] is -0.446; in assay [2] it was -0.423; in assay [3], -0.314; in assay [4], -0.0118; in [5], 0.191; in assay [6], -2.29. Also, the z-score in assay [7] was 0.0304 (inactive); in assay [8] it was -0.294; in assay [9] it was -0.492; in assay [10] it was 0.156 (inactive).
Take `CCOC(=O)C1=CC[C@@H](c2ccccc2)N(S(=O)(=O)c2ccc(C)cc2)[C@H]1C=Cc1ccccc1`: the z-score was -0.959 in [1]; -0.443 in [2]; -0.599 in assay [3]; -0.149 in assay [4]; -1.44 in [5]; 2.91 in assay [6]. Further, the z-score in [7] was -0.489 (inactive); in assay [8], 0.0754; in [9], -1.42; in assay [10], 2.28 (inactive).
Take `CCOC(=O)C1=CCN(S(=O)(=O)c2ccc(C)cc2)C1c1ccccc1` (stereo not given): the z-score is -0.973 in assay [1]; -0.205 in assay [2]; -0.535 in assay [3]; -0.455 in assay [4]; -1.21 in assay [5]; -1.62 in [6]. Also, the z-score in assay [7] is -0.804 (inactive); in assay [8], 0.443; in assay [9], -0.583; in assay [10], 0.739 (inactive).
Regarding `CC(C)N1CC=CC23O[C@@H]4/C=C\CCCOC(=O)C4[C@H]2C(=O)N(CCCCCCO)[C@@H]3C1=O` (stereo not given in full), the z-score is 1.46 in assay [1]; -0.377 in assay [2]; 0.922 in assay [3]; 1.49 in assay [4]; 0.0006 in assay [5]; 1.14 in assay [6]. Moreover, the z-score in assay [7] was -0.0751 (inactive); in assay [8], -0.659; in assay [9], 1.23; in assay [10] it was 1.51 (inactive).
Consider `COCCCNC(=O)[C@@H]1c2ccccc2C(=O)N(C2Cc3ccccc3C2)[C@H]1c1ccc(CO)cc1`, for which the z-score in assay [1] is 1.12; in assay [2] it was 0.275; in assay [3], 0.165; in [4], 0.155; in assay [5], 0.261; in [6] it was 2.94. Besides, the z-score is -0.17 (inactive) in assay [7], 0.217 in [8], 0.494 in assay [9] and 0.58 (inactive) in assay [10].
`COc1cc(C(O)C2C=CC3C(=O)N(Cc4ccccc4)C(=O)C3N2n2cnnc2)cc(OC)c1OC` (stereo not given): the z-score in [1] was 1.39; in assay [2] it was -0.356; in [3] it was 1.67; in [4] it was 0.599; in [5], 1.46; in assay [6], 0.576. For the same molecule, the z-score was 0.328 (inactive) in assay [7], 0.251 in [8], 0.588 in assay [9] and -0.538 (inactive) in assay [10].
`C=C(CCCC)C(=O)CC[C@H](OC(C)=O)c1ccc(OCCO)cc1`: the z-score is 0.95 in [1]; 3.04 in [2]; -0.0781 in assay [3]; -2.86 in assay [4]; -3.54 in [5]; 0.764 in assay [6]. Also, the z-score in assay [7] was -0.387 (inactive); in assay [8], -0.248; in assay [9], -1.39; in assay [10], 0.697 (inactive).
In the case of `CC(=O)n1cc(C(O)C2C=CC3C(=O)N(c4ccccc4)C(=O)C3N2Nc2ccc(C(C)C)cc2)c2ccccc21` (stereo not given), the z-score is -0.545 in [1]; -0.745 in assay [2]; -1.08 in assay [3]; -0.829 in assay [4]; -1.33 in assay [5]; -0.975 in [6]. Besides, the z-score was -1.16 (inactive) in [7], -0.886 in assay [8], 0.299 in [9] and 0.169 (inactive) in assay [10].

(Values after PubChem BioAssay.)
